{"source": "the supplement of paper PMC12808144", "data": [{"test_system": "Mel-DCC-11-R", "test": "cell viability relative to DMSO control (fraction of DMSO control); higher = less cytotoxic, active = 0.8 or less", "details": "1 µM; 120 h; vemurafenib co-treatment 0 µM", "description": "(§1)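 Same 315-drug TargetMol library at 1 µM in duplicate, 120 h, ATPlite luminescence normalised to DMSO controls, on the vemurafenib-resistant subline Mel-DCC-11-R cultured alone or with 8 µM vemurafenib co-treatment (Mel-DCC-11-R + V).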", "values": [{"smiles": "O=C([O-])CCCc1ccccc1.[Na+]", "note": "[Sodium Phenylbutyrate]", "cell viability": "1 (inactive)"}, {"smiles": "Cc1cn(-c2cc(NC(=O)c3ccc(C)c(Nc4nccc(-c5cccnc5)n4)c3)cc(C(F)(F)F)c2)cn1", "note": "[Nilotinib]", "cell viability": "1.15 (inactive)"}, {"smiles": "CC/C(=C(\\c1ccc(O)cc1)c1ccc(OCCNC)cc1)c1ccccc1", "note": "[(E/Z)-Endoxifen]", "cell viability": "1.15 (inactive)"}, {"smiles": "O=C(c1cc(Cc2n[nH]c(=O)c3ccccc23)ccc1F)N1CCN(C(=O)C2CC2)CC1", "note": "[Olaparib]", "cell viability": "1.09 (inactive)"}, {"smiles": "Cl.N=c1ccn2c(n1)O[C@H]1[C@H](O)[C@@H](CO)O[C@H]12", "note": "[Cyclocytidine hydrochloride]", "cell viability": "0.873 (inactive)"}, {"smiles": "COc1ccc2cc1Oc1ccc(cc1)C[C@H]1c3c(cc4c(c3Oc3cc5c(cc3OC)CCN(C)[C@@H]5C2)OCO4)CCN1C", "note": "[Cepharanthine]", "cell viability": "0.934 (inactive)"}, {"smiles": "Clc1ccc(C(c2ccccc2Cl)C(Cl)Cl)cc1", "note": "(stereo not given) [Mitotan]", "cell viability": "1 (inactive)"}, {"smiles": "Cc1[nH]c2ccccc2c1CCNCc1ccc(/C=C/C(=O)NO)cc1", "note": "[Panobinostat]", "cell viability": "0.0716 (active)"}, {"smiles": "Nc1nc(=O)c2c([nH]1)NCC(CNc1ccc(C(=O)N[C@@H](CCC(=O)[O-])C(=O)[O-])cc1)N2C=O.[Ca+2]", "note": "(stereo not given in full) [Calcium folinate]", "cell viability": "1.68 (inactive)"}, {"smiles": "C#Cc1cccc(Nc2ncnc3cc4c(cc23)OCCOCCOCCO4)c1", "note": "[Icotinib]", "cell viability": "1.1 (inactive)"}, {"smiles": "CCCC(=O)O[C@]1(C(=O)CO)CC[C@H]2[C@@H]3CCC4=CC(=O)CC[C@]4(C)[C@H]3[C@@H](O)C[C@@]21C", "note": "[Hydrocortisone butyrate]", "cell viability": "1.21 (inactive)"}, {"smiles": "C.CCN(CC)CCCC(C)Nc1ccnc2cc(Cl)ccc12.O=P(O)(O)O.O=P(O)(O)O", "note": "(stereo not given) [Chloroquine diphosphate]", "cell viability": "0.913 (inactive)"}, {"smiles": "CS(=O)(=O)OCCCCOS(C)(=O)=O", "note": "[Busulfan]", "cell viability": "0.994 (inactive)"}, {"smiles": "COc1cc2nccc(Oc3ccc(NC(=O)C4(C(=O)Nc5ccc(F)cc5)CC4)cc3)c2cc1OC.O=C(O)C[C@H](O)C(=O)O", "cell viability": "1.05 (inactive)"}, {"smiles": "CC(O)(P(=O)(O)O)P(=O)(O)O", "note": "[Etidronate]", "cell viability": "1.12 (inactive)"}, {"smiles": "COc1ccc(-c2cc(=S)ss2)cc1", "note": "[Anethole trithione]", "cell viability": "1.04 (inactive)"}, {"smiles": "CC(C)C[C@@H](NC(=O)[C@H](O)[C@@H](N)Cc1ccccc1)C(=O)O.Cl", "note": "[Bestatin hydrochloride]", "cell viability": "0.993 (inactive)"}, {"smiles": "CC(=O)OCC(=O)[C@@]1(O)CC[C@H]2[C@@H]3CCC4=CC(=O)C=C[C@]4(C)[C@H]3[C@@H](O)C[C@@]21C", "note": "[Prednisolone-21-acetate]", "cell viability": "1.14 (inactive)"}, {"smiles": "COc1ccc2c(c1OC)C(=O)O[C@@H]2[C@H]1c2c(cc3c(c2OC)OCO3)CC[NH+]1C.[Cl-]", "note": "[Noscapine hydrochloride]", "cell viability": "1.04 (inactive)"}, {"smiles": "CN(C)CCOc1ccc(/C(=C(/CCCl)c2ccccc2)c2ccccc2)cc1.O=C(O)CC(O)(CC(=O)O)C(=O)O", "note": "[Toremifene citrate]", "cell viability": "0.981 (inactive)"}]}, {"test_system": "Mel-DCC-11-R", "test": "cell viability relative to DMSO control (fraction of DMSO control); higher = less cytotoxic, active = 0.8 or less", "details": "1 µM; 120 h; vemurafenib co-treatment 8 µM", "description": "as §1", "values": [{"smiles": "O=C([O-])CCCc1ccccc1.[Na+]", "note": "[Sodium Phenylbutyrate]", "cell viability": "1.07 (inactive)"}, {"smiles": "Cc1cn(-c2cc(NC(=O)c3ccc(C)c(Nc4nccc(-c5cccnc5)n4)c3)cc(C(F)(F)F)c2)cn1", "note": "[Nilotinib]", "cell viability": "1.06 (inactive)"}, {"smiles": "CC/C(=C(\\c1ccc(O)cc1)c1ccc(OCCNC)cc1)c1ccccc1", "note": "[(E/Z)-Endoxifen]", "cell viability": "1.14 (inactive)"}, {"smiles": "O=C(c1cc(Cc2n[nH]c(=O)c3ccccc23)ccc1F)N1CCN(C(=O)C2CC2)CC1", "note": "[Olaparib]", "cell viability": "0.92 (inactive)"}, {"smiles": "Cl.N=c1ccn2c(n1)O[C@H]1[C@H](O)[C@@H](CO)O[C@H]12", "note": "[Cyclocytidine hydrochloride]", "cell viability": "0.599 (active)"}, {"smiles": "COc1ccc2cc1Oc1ccc(cc1)C[C@H]1c3c(cc4c(c3Oc3cc5c(cc3OC)CCN(C)[C@@H]5C2)OCO4)CCN1C", "note": "[Cepharanthine]", "cell viability": "0.912 (inactive)"}, {"smiles": "Clc1ccc(C(c2ccccc2Cl)C(Cl)Cl)cc1", "note": "(stereo not given) [Mitotan]", "cell viability": "0.82 (inactive)"}, {"smiles": "Cc1[nH]c2ccccc2c1CCNCc1ccc(/C=C/C(=O)NO)cc1", "note": "[Panobinostat]", "cell viability": "0.0801 (active)"}, {"smiles": "Nc1nc(=O)c2c([nH]1)NCC(CNc1ccc(C(=O)N[C@@H](CCC(=O)[O-])C(=O)[O-])cc1)N2C=O.[Ca+2]", "note": "(stereo not given in full) [Calcium folinate]", "cell viability": "1.31 (inactive)"}, {"smiles": "C#Cc1cccc(Nc2ncnc3cc4c(cc23)OCCOCCOCCO4)c1", "note": "[Icotinib]", "cell viability": "0.849 (inactive)"}, {"smiles": "CCCC(=O)O[C@]1(C(=O)CO)CC[C@H]2[C@@H]3CCC4=CC(=O)CC[C@]4(C)[C@H]3[C@@H](O)C[C@@]21C", "note": "[Hydrocortisone butyrate]", "cell viability": "1.14 (inactive)"}, {"smiles": "C.CCN(CC)CCCC(C)Nc1ccnc2cc(Cl)ccc12.O=P(O)(O)O.O=P(O)(O)O", "note": "(stereo not given) [Chloroquine diphosphate]", "cell viability": "1.1 (inactive)"}, {"smiles": "CS(=O)(=O)OCCCCOS(C)(=O)=O", "note": "[Busulfan]", "cell viability": "1.13 (inactive)"}, {"smiles": "COc1cc2nccc(Oc3ccc(NC(=O)C4(C(=O)Nc5ccc(F)cc5)CC4)cc3)c2cc1OC.O=C(O)C[C@H](O)C(=O)O", "cell viability": "0.365 (active)"}, {"smiles": "CC(O)(P(=O)(O)O)P(=O)(O)O", "note": "[Etidronate]", "cell viability": "0.981 (inactive)"}, {"smiles": "COc1ccc(-c2cc(=S)ss2)cc1", "note": "[Anethole trithione]", "cell viability": "1.13 (inactive)"}, {"smiles": "CC(C)C[C@@H](NC(=O)[C@H](O)[C@@H](N)Cc1ccccc1)C(=O)O.Cl", "note": "[Bestatin hydrochloride]", "cell viability": "1.14 (inactive)"}, {"smiles": "CC(=O)OCC(=O)[C@@]1(O)CC[C@H]2[C@@H]3CCC4=CC(=O)C=C[C@]4(C)[C@H]3[C@@H](O)C[C@@]21C", "note": "[Prednisolone-21-acetate]", "cell viability": "1.04 (inactive)"}, {"smiles": "COc1ccc2c(c1OC)C(=O)O[C@@H]2[C@H]1c2c(cc3c(c2OC)OCO3)CC[NH+]1C.[Cl-]", "note": "[Noscapine hydrochloride]", "cell viability": "1.13 (inactive)"}, {"smiles": "CN(C)CCOc1ccc(/C(=C(/CCCl)c2ccccc2)c2ccccc2)cc1.O=C(O)CC(O)(CC(=O)O)C(=O)O", "note": "[Toremifene citrate]", "cell viability": "1.19 (inactive)"}]}]}
